Source: PubChem BioAssay
Rows were chosen to be rich in hits. Some 19% of all compounds tested hit in one or more screens of this group.
ELG1 repair inh = inhibitors of ELG1-dependent DNA repair in HEK293T cells | HEK293T ELG1-luciferase reporter, luminescence, 16 h; DNA damage induced by 5-fluorouridine | Potency, µM (doses to about 46.1 µM), for the others: at the highest dose activity change, negative = inhibition, most hits filed as inhibitors | 2.3% of 330,000 active; also: potency is read from the fitted curve at half-maximal effect; nearly all actives have a fitted effect of over 55% in size
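In this reporter screen, reduction of luminescence relative to DMSO vehicle indicated activity. Compounds and 5-fluorouridine were added together to 2,000 cells per well, incubated for 16 hr at 37 °C, then developed with ONE-Glo.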
DT40 TDP1 no CPT = qHTS for Inhibitors of human tyrosyl-DNA phosphodiesterase 1 (TDP1): qHTS in cells in absence of CPT; AID 686978, 2013; 15% of 420,000 active; DT40 Tdp1-/- hTDP1 cells, no CPT, ATP luminescence, 48 h; Potency, µM (titrated, usually from 46.2 µM), without a hit: at the highest dose activity change, negative = growth inhibition, actives largely listed as inhibitors; also: potency is read from the fitted curve at half-maximal effect; nearly all actives have a fitted effect of over 55% in size
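Growth of hTDP1-complemented DT40 Tdp1-knockout cells is measured by ATP luminescence after at least 48 hr compound exposure at 37 °C, with DMSO substituting for the 20 nM CPT used in the parallel screen.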
Giardia killer = kills Giardia lamblia; 0.15% of 340,000 active; Giardia lamblia trophozoite viability; activity change, % at 7.66 µM, hits read low; AID 540267; in the data active = activity change below about -80%; inconclusive = between about -30% and that limit;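 also: parasites exposed to compound for two days anaerobically before the ATP read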
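Trophozoite viability was measured as ATP-dependent luminescence, read 15-30 min after reagent addition. Before that, parasites at 100 cells/well were exposed to compounds for 48 h, anaerobically, at 37 deg C.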
TDP1 inh = TDP1 (human) enzyme inhibition; AID 485290; recombinant TDP1, AlphaScreen DNA substrate cleavage; Q9NUW8; Potency, µM (doses to about 130 µM), for inactives: top-dose activity change, negative = inhibition, actives largely listed as inhibitors; 0.28% of 350,000 active; also: potency is read from the fitted curve at half-maximal effect; nearly all actives have a fitted effect of over 40% in size
Target sequence (Q9NUW8 whole entry, looked up): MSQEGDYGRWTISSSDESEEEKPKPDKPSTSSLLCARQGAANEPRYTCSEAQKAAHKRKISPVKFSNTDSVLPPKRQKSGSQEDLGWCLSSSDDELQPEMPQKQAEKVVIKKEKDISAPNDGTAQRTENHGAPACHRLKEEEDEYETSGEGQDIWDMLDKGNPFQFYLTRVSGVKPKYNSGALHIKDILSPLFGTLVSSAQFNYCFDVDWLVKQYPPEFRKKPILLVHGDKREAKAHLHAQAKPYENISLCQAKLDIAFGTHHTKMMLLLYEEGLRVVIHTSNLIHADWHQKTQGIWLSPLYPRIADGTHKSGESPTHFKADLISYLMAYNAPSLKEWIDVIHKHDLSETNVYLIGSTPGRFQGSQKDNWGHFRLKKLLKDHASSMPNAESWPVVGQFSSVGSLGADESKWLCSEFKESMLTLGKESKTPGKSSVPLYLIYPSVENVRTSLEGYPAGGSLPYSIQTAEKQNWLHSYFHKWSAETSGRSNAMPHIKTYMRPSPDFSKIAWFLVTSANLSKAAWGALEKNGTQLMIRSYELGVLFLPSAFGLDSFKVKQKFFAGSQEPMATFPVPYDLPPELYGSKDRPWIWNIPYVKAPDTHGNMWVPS
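Tdp1 1 nM final; 15 min RT w/ cpd; substrate 15 nM, 5 min; beads 10 ug/ml, 10 min; AlphaScreen read. Neg ctrl: no enzyme.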
IL-1B inflam inh = inflammasome signaling inhibition, IL-1 beta readout | 4.7% of 360,000 active | activity change, % at 57.5 µM | THP-1 LPS/ATP IL-1B secretion, AlphaLISA, 16 h; active compounds read low | AID 743279; in the data active = activity change below about -50%; inconclusive = mostly about -30% to -49%
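THP-1 cells pretreated 1 hr with compounds (up to 57.5 uM final), then stimulated with LPS (250 ng/mL final) plus ATP (1.25 mM final); secreted IL-1B measured by AlphaLISA after 16 hr, decreased signal indicating inhibition.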
DT40 TDP1 CPT = growth inhibition of DT40 Tdp1-/-;hTDP1 cells with camptothecin (screen for TDP1 inhibitors); 12% of 420,000 active; Potency, µM (doses to about 46.2 µM), for inactives: at the top dose activity change, negative = growth inhibition, most hits filed as inhibitors; chicken DT40 Tdp1-/-;hTDP1 cells + 20 nM CPT, ATP luminescence, 48 h; also: potency is read from the fitted curve at half-maximal effect; nearly all actives have a fitted effect of over 55% in size
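Chicken DT40 Tdp1-/- cells stably complemented with human TDP1 were seeded at 400 cells/well in medium containing 20 nM camptothecin, exposed to pin-transferred compounds, and grown at 37 °C for at least 48 hr. Viability was read as ATP luminescence.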
Active calls of the source: *; i = inactive; ? = inconclusive; . = no result given; [ ] = dose if it differs, or a comment. Unless noted, calls follow the shape of the dose curve; as a rule, active = well fitted curve in the direction sought with a large enough effect; inconclusive = small, poorly fitted or top-dose-only effect, or another doubt; inactive = no such curve, though single readings can be large; an effect the other way counts as inactive or inconclusive. % is scaled to controls: 0 for no effect and ±100 for the full control effect.

SMILES	ELG1 repair inh	DT40 TDP1 no CPT	Giardia killer	TDP1 inh	IL-1B inflam inh	DT40 TDP1 CPT
COc1ccc(F)cc1S(=O)(=O)NCCc1c(C)[nH]c2c(Cl)cccc12	.	?	.	9%	.	?
COC(=O)c1cc(C(=O)c2c(C)cc3ccccn23)cc([N+](=O)[O-])c1	-17%	12µM*	9	.	34	8.2µM*
Cc1cc(C(=O)CSc2nn(-c3ccccc3)c(=S)s2)c(C)n1Cc1ccco1	4%	?	2	3%	-7	?
COc1ccc(OC)c(Nc2nc3ccc(C)cc3n3cnnc23)c1	8.2µM*	?	1	.	16	16µM*
CCCCn1c(N)c(N(CC(C)C)C(=O)c2c(-c3ccccc3)noc2C)c(=O)[nH]c1=O	10%	-1%	11	0%	12	0%
CC(=O)N1CCC2(CC1)CCN(c1ncccn1)CC2	.	-21%	.	.	.	8%
COc1ccc(NC(=O)CSc2nnc(NC(=O)Nc3ccc(OC)cc3)s2)cc1	.	-1%	.	-8%	.	-15%
Cc1cc(-n2c(C)nc3ccccc3c2=O)ccc1NC(=O)c1ccccc1[N+](=O)[O-]	.	16µM*	.	0%	.	18µM*
Cc1ccc(NC(=O)C2CC(=O)N(Cc3ccccc3)C2)cc1S(=O)(=O)N1CCCCCC1 (stereo not given)	?	?	-9	3%	-52*	29µM*
COc1cc(OC)cc(C(=O)Nc2ccc3nc4n(c(=O)c3c2)CCCCC4)c1	?	12µM*	0	2%	-10	?
Cc1cc(-c2csc(N)n2)c(C)n1CCC(C)C	-3%	?	22	5%	-2	?
COc1ccc(NC(=O)C(=O)NCCC2CCCCN2S(=O)(=O)c2ccc(F)cc2)cc1 (stereo not given)	?	10µM*	2	.	-7	21µM*
CC(=O)Nc1ccc2c(=O)n(-c3ccccc3)sc2c1	.	3.3µM*	.	.	-104*	2.6µM*
COc1ccc([N+](=O)[O-])cc1-c1[nH]c(-c2ccc(C(=O)O)cc2)nc1-c1ccccc1	-15%	-1%	-16	.	31	-6%
CCCCCN(C(=O)CCC(=O)OCC(=O)c1c(C)cc(C)cc1C)c1c(N)n(CCCC)c(=O)[nH]c1=O	-17%	?	29	.	-77*	?
COc1cc(NC(=O)CCn2c(=S)oc3ccccc32)cc(OC)c1OC	-7%	-12%	9	.	188	7%
CCC(C(=O)Nc1cc(C)nn1-c1nc(C)cc(C)n1)c1ccccc1 (stereo not given)	-25%	18µM*	4	-5%	-11	26µM*
COc1ccc(N2C(=O)CC(Sc3nnc(-c4ccccc4)o3)C2=O)cc1 (stereo not given)	12%	2.9µM*	10	-4%	-29	2.9µM*
COCCn1c(-c2cccs2)csc1=Nc1cccnc1	?	?	-23	12%	-3	?
Cc1ccc(C)c(NC(=O)CN(C)C(=O)c2ccc3c(=O)n4c(nc3c2)CCC4)c1	7%	11%	11	-4%	6	5%
Cc1ccc(CN2CC(C(=O)N3CCN(S(=O)(=O)c4ccc(C(C)C)cc4)CC3)CC2=O)cc1 (stereo not given)	12µM*	?	-7	6%	-27	?
CC1CCN(S(=O)(=O)c2ccc(C(=O)Nc3ncccc3O)cc2)CC1	13%	15µM*	-8	-12%	i	?
CCO[C@@H]1OC(C(=O)NCc2nc3ccccc3[nH]2)=C[C@H](c2cn(C(C)=O)c3ccccc23)[C@H]1CCCO	?	16µM*	5	9%	?	?
CC(=O)c1cccc(-c2ccnc3c2CC(C(=O)NCc2cccs2)O3)c1 (stereo not given)	.	0.73µM*	.	.	90	0.73µM*
CCn1c(SCC(=O)NC2CC2)nnc1-c1csc(C)c1	-2%	-5%	3	0%	-9	-6%
SMILES	ELG1 repair inh	DT40 TDP1 no CPT	Giardia killer	TDP1 inh	IL-1B inflam inh	DT40 TDP1 CPT
COC(=O)N/N=C(\C)c1cccs1	?	-6%	6	-6%	-6	-7%
CCN(CC)c1ccc(-c2nc(-c3ccccn3)no2)cc1[N+](=O)[O-]	.	16µM*	.	6%	.	-7%
COc1ccc(C2c3c(n(C)c4ccccc34)C(=O)N2CC(=O)Nc2ccccc2F)cc1 (stereo not given)	.	?	.	3%	.	16µM*
CCc1c(C)sc2c1CCN(C(=O)Nc1ccccc1C(F)(F)F)C2c1ccccc1 (stereo not given)	.	7.3µM*	.	1%	.	?
Cc1cccc(C)c1NC(=O)CSc1nnc(Cn2nnc(-c3ccccc3)n2)n1-c1ccccc1	?	?	-8	-1%	7	?
Cc1ccc(-c2noc(CCC(=O)NCCCN3CCN(c4ccc(F)cc4)CC3)n2)cc1	?	7.3µM*	17	4%	-68*	6.5µM*
COc1ccc(CCNC(=O)c2cc3c(-c4ccc(OC)c(OC)c4)nn(C)c3s2)cc1OC	.	2.9µM*	.	.	.	2.6µM*
O=C1CCCC(O)=C1N=Nc1ccc2c(c1)OCO2	?	-6%	11	8%	-1	1%
Cc1cc(C)cc(NS(=O)(=O)CCCS(=O)(=O)Nc2cc(C)cc(C)c2)c1	.	?	-4	.	-81*	?
Cc1cccc(CCNC(=O)C2CCC(CNS(=O)(=O)c3ccccc3)CC2)c1 (stereo not given)	.	?	.	-2%	.	-26%
COc1cccc(CNc2nc3c(-c4cccc(C)c4)nnn3c3ccccc23)c1	.	?	.	-1%	.	-23%
C(=N\Nc1nncc2ccccc12)/c1ccccc1	?	-20%	-12	1%	8	-4%
CC1=NOC(=O)/C1=C\c1ccc(-c2ccc(Br)cc2)o1	-3%	12µM*	3	-7%	-99*	13µM*
CCn1cc(CNC(=O)c2cc(Cl)ccc2OC)c(C)n1	-3%	?	-21	3%	-2	1%
